Records with an inconclusive call do not appear. Calls of active or inactive are those of the source. Unless noted, the call rests on the fitted dose curve; in most records, active means well fitted curve in the direction sought with a large enough effect in the repeat runs; inconclusive means weak or mixed curves; inactive means no such curve, though single readings can be large; an effect the other way counts as inactive or inconclusive.
Key:
[1] = qHTS RealTime-Glo MT Cell Viability Assay in HepG2 cells - 32 hour (AID 1224877); further: nearly all actives have a fitted effect of over 55% in size
Outline: (§1)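 Cell number in HepG2 cultures estimated from NanoLuc luminescence generated by metabolic reduction of a prosubstrate by living cells. The homogeneous, nonlytic format allowed repeated reads at 0, 8, 16, 24, 32 and 40 h of compound exposure.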

[2] = A CellTox Green Cytotoxicity Assay to monitor cytotoxicity in HepG2 cells - 24 hour (AID 1224878); further: nearly all actives have a fitted effect of over 45% in size
Outline: (§2)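 Continuous culture of HepG2 cells with a membrane-impermeant DNA dye; rising fluorescence marks dead cells. Compound exposure lasted up to 40 h at 37 C, with reads every 8 h from 0 h.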

[3] = A CellTox Green Cytotoxicity Assay to monitor cytotoxicity in HepG2 cells - 40 hour (AID 1224879); further: nearly all actives have a fitted effect of over 40% in size
Outline: as §2

[4] = qHTS RealTime-Glo MT Cell Viability Assay in HEK293 cells - 0 hour (AID 1224880); further: top concentration of the series differs between compounds; nearly all actives have a fitted effect of over 45% in size
Outline: (§3)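 qHTS format; HEK293 cells with NanoLuc/prosubstrate reagent, 37 C/5% CO2 for 5 h pre-dosing; compounds 23 nL in DMSO; luminescence at each time point reflects viable cells.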

[5] = A CellTox Green Cytotoxicity Assay to monitor cytotoxicity in HEK293 cells - 32 hour (AID 1224881); further: nearly all actives have a fitted effect of over 40% in size
Outline: (§4)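 Each value comes from one timepoint of a single continuous run in which HEK293 cells with CellTox Green were exposed to compound for up to 40 h at 37 C, dye fluorescence rising with cell death.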

[6] = A CellTox Green Cytotoxicity Assay to monitor cytotoxicity in HepG2 cells - 0 hour (AID 1224882); further: nearly all actives have a fitted effect of over 35% in size
Outline: as §2

[7] = A CellTox Green Cytotoxicity Assay to monitor cytotoxicity in HepG2 cells - 32 hour (AID 1224883); further: nearly all actives have a fitted effect of over 50% in size
Outline: as §2

[8] = qHTS RealTime-Glo MT Cell Viability Assay in HepG2 cells - 16 hour (AID 1224885); further: nearly all actives have a fitted effect of over 50% in size
Outline: as §1

[9] = qHTS RealTime-Glo MT Cell Viability Assay in HEK293 cells - 24 hour (AID 1224886); further: top concentration of the series differs between compounds; nearly all actives have a fitted effect of over 50% in size
Outline: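 Homogeneous bioluminescent viability format in HEK293 cells (600 cells/well). Following 5 h at 37 C/5% CO2, 23 nL compound was pintooled; the signal was measured repeatedly during 40 h incubation.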

[10] = qHTS RealTime-Glo MT Cell Viability Assay in HEK293 cells - 8 hour (AID 1224887); further: top concentration of the series differs between compounds; nearly all actives have a fitted effect of over 50% in size
Outline: as §3

[11] = A CellTox Green Cytotoxicity Assay to monitor cytotoxicity in HEK293 cells - 16 hour (AID 1224888); further: nearly all actives have a fitted effect of over 35% in size
Outline: as §4

[12] = qHTS RealTime-Glo MT Cell Viability Assay in HepG2 cells - 0 hour (AID 1224889); further: nearly all actives have a fitted effect of over 50% in size
Outline: as §1

[13] = A CellTox Green Cytotoxicity Assay to monitor cytotoxicity in HepG2 cells - 8 hour (AID 1224890); further: nearly all actives have a fitted effect of over 45% in size
Outline: as §2

[14] = qHTS assay to identify small molecule antagonists of the estrogen receptor alpha (ER-alpha) signaling pathway using the BG1 cell line in the presence of 0.1 nM 17-beta-estradiol - cell viability counter screen (AID 1259241); further: nearly all actives have a fitted effect of over 40% in size
Outline: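 CellTiter-Fluor read (30 min, 37C) on ER-alpha/ERE-luc VM7Luc4E2 cells; 22 hr compound treatment; agonist 0.1 nM E2 final; same-well multiplex.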

[15] = qHTS assay to identify small molecule antagonists of the androgen receptor (AR) signaling pathway using the MDA cell line in the presence of 0.5 nM R1881 - cell viability counter screen (AID 1259242); further: nearly all actives have a fitted effect of over 45% in size
Outline: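 Fluorescence from CellTiter-Fluor, which reports protease activity of live cells, was read 30 min after reagent addition to MDA-kb2 cells that had been incubated 16 hr with compound and 0.5 nM R1881.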

[16] = molecular target: Estrogen receptor (Homo sapiens) (UniProt P03372); test: qHTS assay to identify small molecule antagonists of the estrogen receptor alpha (ER-alpha) signaling pathway using the BG1 cell line in the presence of 0.1 nM 17-beta-estradiol (AID 1259244); further: nearly all actives have a fitted effect of over 50% in size
Estrogen receptor (Homo sapiens), sequence (P03372 whole entry, looked up): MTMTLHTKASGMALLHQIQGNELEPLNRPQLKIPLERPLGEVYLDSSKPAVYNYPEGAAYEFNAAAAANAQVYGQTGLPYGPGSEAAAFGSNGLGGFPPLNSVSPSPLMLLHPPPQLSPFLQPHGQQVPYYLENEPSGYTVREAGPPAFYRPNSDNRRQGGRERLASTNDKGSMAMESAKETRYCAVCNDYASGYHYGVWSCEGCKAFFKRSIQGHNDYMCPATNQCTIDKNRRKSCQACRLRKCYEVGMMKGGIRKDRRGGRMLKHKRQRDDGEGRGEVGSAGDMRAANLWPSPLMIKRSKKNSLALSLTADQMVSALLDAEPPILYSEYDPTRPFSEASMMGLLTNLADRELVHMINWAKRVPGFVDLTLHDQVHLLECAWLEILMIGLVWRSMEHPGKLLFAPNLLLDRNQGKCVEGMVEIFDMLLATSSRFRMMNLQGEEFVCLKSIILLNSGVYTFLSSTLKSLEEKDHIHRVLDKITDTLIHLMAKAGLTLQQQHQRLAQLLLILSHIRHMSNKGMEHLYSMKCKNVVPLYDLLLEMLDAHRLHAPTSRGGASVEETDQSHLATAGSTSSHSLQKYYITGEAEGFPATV
Outline: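 Quantitative high-throughput screen in VM7Luc4E2 cells: compound plus 0.1 nM E2 (final), 22 h, 37C, 5% CO2; ONE-Glo added, 30 min room temperature, luminescence measured.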

[17] = qHTS assay to identify small molecule HDAC inhibitors (AID 1259364)
Outline: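 Endogenous HDAC class I/II activity was measured in wild-type HCT-116 cells by HDAC-Glo luminescence after 2 h compound treatment.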

[18] = molecular target: Androgen receptor (Homo sapiens) (UniProt P10275); test: qHTS assay to identify small molecule antagonists of the androgen receptor (AR) signaling pathway using the MDA cell line in the presence of 0.5 nM R1881 (AID 1259243); further: nearly all actives have a fitted effect of over 50% in size
Androgen receptor (Homo sapiens), sequence (P10275 whole entry, looked up): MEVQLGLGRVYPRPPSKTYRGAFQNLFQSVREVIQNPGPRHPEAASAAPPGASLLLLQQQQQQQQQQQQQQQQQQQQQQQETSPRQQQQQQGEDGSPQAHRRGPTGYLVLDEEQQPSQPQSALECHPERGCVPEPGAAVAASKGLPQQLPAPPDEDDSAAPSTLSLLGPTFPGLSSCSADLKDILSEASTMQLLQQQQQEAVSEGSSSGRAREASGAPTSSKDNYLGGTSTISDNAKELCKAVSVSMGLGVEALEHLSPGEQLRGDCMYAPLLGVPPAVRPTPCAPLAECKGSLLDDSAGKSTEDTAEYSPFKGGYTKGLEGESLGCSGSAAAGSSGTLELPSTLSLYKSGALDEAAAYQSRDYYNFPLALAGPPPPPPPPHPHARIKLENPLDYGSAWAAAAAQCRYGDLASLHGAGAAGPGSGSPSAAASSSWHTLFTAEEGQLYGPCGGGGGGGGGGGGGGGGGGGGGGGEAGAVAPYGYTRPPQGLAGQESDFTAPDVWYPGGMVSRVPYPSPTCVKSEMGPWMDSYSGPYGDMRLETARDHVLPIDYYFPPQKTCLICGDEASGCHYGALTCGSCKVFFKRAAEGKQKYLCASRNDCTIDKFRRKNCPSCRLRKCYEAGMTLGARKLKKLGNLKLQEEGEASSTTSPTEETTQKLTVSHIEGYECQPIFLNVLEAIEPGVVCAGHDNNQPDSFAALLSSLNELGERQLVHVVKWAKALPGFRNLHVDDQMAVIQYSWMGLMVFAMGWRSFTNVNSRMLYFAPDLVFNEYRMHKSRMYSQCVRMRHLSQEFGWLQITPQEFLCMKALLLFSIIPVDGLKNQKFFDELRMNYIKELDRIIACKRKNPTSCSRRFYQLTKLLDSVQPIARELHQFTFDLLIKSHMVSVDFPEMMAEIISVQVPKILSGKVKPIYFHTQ
Outline: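 Inhibition of R1881 (0.5 nM final) induced reporter signal was measured in human MDA-kb2 cells; note the MMTV promoter also responds to GR. Exposure lasted 16 hr at 37C.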

[19] = A CellTox Green Cytotoxicity Assay to monitor cytotoxicity in HEK293 cells - 8 hour (AID 1224884); further: nearly all actives have a fitted effect of over 35% in size
Outline: as §4

[20] = qHTS assay to identify small molecule phospholipidosis (PLD) inducers (AID 1259344; active means well fitted curve in the direction sought with a large enough effect; an effect the other way counts as inactive or inconclusive)
Outline: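 HepG2 cells, 900/well, treated with compound plus LipidTOX Red for 24 h at 37 C; amiodarone positive and DMSO negative controls. Fixed with paraformaldehyde/Hoechst, then high-content imaging scored LipidTOX pit count and integrated intensity per well and per cell.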

Measured: Potency

CCC(C)SSC(C)CC (stereo not given)
inactive: [1] | [2] | [3] | [4] | [5] | [6] | [7] | [8] | [9] | [10] | [11] | [12] | [13] | [14] | [15] | [16] | [17]

CC1(C)C(=O)C(C)(C)C1=O
inactive: [1] | [2] | [3] | [4] | [5] | [6] | [7] | [8] | [9] | [11] | [12] | [13] | [14] | [15] | [18]

CC(C)(O)CCCC1=CCC(C=O)CC1 (stereo not given)
inactive: [1] | [2] | [3] | [4] | [5] | [6] | [7] | [8] | [9] | [10] | [11] | [12] | [13] | [14] | [15] | [16] | [17]

CC(CC(=O)Cl)CC(C)(C)C (stereo not given)
inactive: [1] | [2] | [3] | [4] | [5] | [6] | [7] | [8] | [9] | [10] | [11] | [12] | [13] | [14] | [15] | [16] | [17]

CC(C)(C)c1ccc(C(=O)CCCCl)cc1
inactive: [1] | [2] | [3] | [4] | [5] | [6] | [19] | [8] | [9] | [10] | [11] | [12] | [13] | [14] | [15] | [16]

COC(C)(C)CC(C)=O
inactive: [1] | [2] | [3] | [4] | [5] | [6] | [7] | [8] | [9] | [11] | [12] | [13] | [14] | [15] | [18] | [17]

CC(C)C(C)C
inactive: [1] | [2] | [3] | [4] | [5] | [6] | [7] | [8] | [9] | [10] | [11] | [12] | [13] | [14] | [15] | [17]

Cc1ccc(O)c(C(=O)c2ccccc2)c1
inactive: [1] | [2] | [3] | [4] | [5] | [6] | [7] | [8] | [9] | [10] | [11] | [12] | [13] | [14] | [15] | [17]

CCOC(=O)CC
inactive: [1] | [2] | [3] | [4] | [5] | [6] | [7] | [8] | [10] | [11] | [12] | [13] | [14] | [15] | [16] | [17]

CCOC(=O)CN1CCCC1=O
inactive: [1] | [2] | [3] | [4] | [5] | [6] | [7] | [8] | [9] | [10] | [11] | [12] | [13] | [14] | [15] | [16] | [17]

CN1CCN(C(=O)C2CCCCC2)CC1
inactive: [1] | [2] | [3] | [4] | [5] | [6] | [19] | [8] | [9] | [10] | [11] | [12] | [13] | [14] | [15] | [16] | [20] | [17]

C/C=C(\C)C=O
inactive: [1] | [2] | [3] | [4] | [5] | [6] | [7] | [8] | [9] | [10] | [11] | [12] | [13] | [14] | [16]

CCOC(=O)CC(C(C)=O)C(C)=O
inactive: [1] | [2] | [3] | [4] | [5] | [6] | [7] | [8] | [9] | [10] | [11] | [12] | [13] | [14] | [15] | [16] | [17]

N=C(N)N
inactive: [1] | [2] | [3] | [4] | [5] | [6] | [7] | [8] | [9] | [10] | [11] | [12] | [13] | [15] | [20] | [17]

OCCC(F)(F)C(F)(F)C(F)(F)C(F)(F)C(F)(F)C(F)(F)F
inactive: [1] | [2] | [3] | [4] | [5] | [6] | [7] | [8] | [10] | [11] | [12] | [13] | [14] | [15] | [16] | [17]

C=CC(=O)OCCOCCOCC
inactive: [1] | [2] | [3] | [4] | [5] | [6] | [7] | [8] | [9] | [10] | [11] | [12] | [13] | [15] | [17]
